# Screening results from PubChem BioAssay.
# Only a sample is shown.
# aSyn 5UTR act – Activators via SNCA 5'UTR binding, MLPCN. alpha-synuclein 5'UTR reporter, activators screen. activity score, % (tested at 7.5 µM), hits read low. 300,000 compounds, 7.1% hits; in the data active = activity score below about -60%
# Numbers without * were called inactive; + = active, no number.
SMILES,aSyn 5UTR act
CC(C)c1ccc(C2C3=C(COC3=O)Nc3cc4c(cc32)OCO4)cc1 (stereo unspecified),122.9
CC(C)c1ccc2oc(-c3cc(N)ccc3O)nc2c1,-95.4*
Cc1nc2cc(C(=O)O)ccc2s1,-176.6*
C/C(=N\Nc1ccccn1)c1ccc(C(C)C)cc1,-132.5*
CCS(=O)(=O)Nc1cc(-c2nc3cccnc3s2)ccc1C,-122.7*
COc1ccc(COC(=O)c2cc([N+](=O)[O-])ccc2N2CCOCC2)cc1F,68.3
CN(C(=O)c1ccco1)c1nc(-c2ccc(F)cc2)cs1,-146.2*
O=C(Nc1cnc2ccccc2c1)C1COc2ccccc2O1 (stereo unspecified),-167.5*
O=C(/C=C/c1ccco1)NC(=S)Nc1ccccn1,-127.5*
Oc1c(/C=N/Nc2cccc3cccnc23)ccc2ccccc12,-163.9*
COc1ccccc1C(=O)NNC(=O)c1ccccc1,-74.0*
COc1ccc(OCCC(=O)N2CCCCC2)cc1,-63.2*
Cc1ccc(-c2onc3ccc(C4OCCO4)cc23)cc1,-100.5*
O=C(CC1CCCCC1)Nc1nc2ccccc2s1,-129.8*
COc1cccc(/C=N/n2c(N)nc3ccccc32)c1OC,-154.5*
O=C(C#Cc1ccccc1)Nc1ccc(F)cc1,-195.0*
COc1ccc(C(=O)O/N=C(\N)c2ccccn2)cc1,60.6
N#Cc1cnc(Nc2nc3ccccc3o2)nc1-c1ccccc1,-72.0*
CS(=O)(=O)c1ccc(Cl)c(NC(=O)CCl)c1,-87.6*
Cn1cc(Cl)c(/C(N)=N/OC(=O)c2ccccc2C(F)(F)F)n1,-98.0*
O=C(Nc1ccc([N+](=O)[O-])cc1)C(Cc1ccccc1)N1C(=O)c2cccc3cccc(c23)C1=O (stereo unspecified),55.9
COc1cc(/C=N/O)ccc1OCc1ccc(C(=O)O)cc1,115.9
Oc1cccc(/C=N/c2c(-c3ccco3)nc3ccccn23)c1,-71.5*
CCOC(=O)C(CC)(CC)C(=O)/C=C/c1cccc(Br)c1,-74.0*
Cc1cc(Cl)cc2sc(NC(=O)c3ccco3)nc12,-122.7*
SMILES,aSyn 5UTR act
CCCOc1ccc(-c2nnc(-c3ccco3)o2)cc1,64.7
O=C(NC1CC1)c1sc2cc(Cl)ccc2c1Cl,-96.6*
O=C(NCCCN1CCOCC1)c1cc(-c2cccs2)on1,-152.0*
CC(C)(C)N=C1NN=C(c2cc3ccccc3o2)CS1,-74.3*
O=[N+]([O-])c1ccccc1N/N=C\c1ccccc1F,-165.3*
O=C(N/N=C\c1c(O)ccc2ccccc12)c1cncc(Br)c1,62.5
COc1ccc(C(=O)NCc2cc3ccccc3n2C)cc1,-92.4*
CC(=O)c1cccc(NC(=O)c2ccc(Br)o2)c1,-71.1*
CC(C)Oc1cccc(-c2cc(C(=O)NC(=S)N(C)c3ccccc3C(=O)O)c3ccccc3n2)c1,-74.7*
Cc1cccc(SCC(=O)Nc2ccc3c(c2)OCCO3)c1,-117.0*
Cc1nc2ccc(S(=O)(=O)Nc3cc(-c4nc5cccnc5s4)ccc3C)cc2s1,-84.7*
Nc1ccccc1C#Cc1ccc2[nH]ccc2c1,-174.5*
COc1ccccc1/C=C/C=N/n1c(-c2ccccn2)n[nH]c1=S,-100.2*
S=c1sc2c(Cl)ncnc2n1-c1ccccc1,92.9
COc1ccc(C(=O)Cc2cc3ccccc3oc2=O)cc1,-124.6*
COc1ccc(C(=O)Nc2cccc(-c3ccc(N4CCOCC4)nn3)c2)cc1,-69.3*
CC(C)Oc1ccccc1C1CC(=O)Nc2cc3c(cc21)OCO3 (stereo unspecified),90.6
Cn1c(=NC(=O)c2ccco2)sc2ccccc21,-125.8*
CC(C)=CC(=O)Nc1nc2ccc([N+](=O)[O-])cc2s1,-83.0*
Nc1nn2cc(-c3ccccc3)nc2c2ccccc12,-112.3*
Cc1cc(N2CCOCC2)nc2ccc(NC(=O)CCC(=O)N3CCN(c4ccc(F)cc4)CC3)cc12,-72.1*
Cc1ccc(C(=O)Nc2ncc([N+](=O)[O-])s2)cc1,68.9
CCc1nnc(NC(=O)c2cc(C)oc2C)s1,-88.2*
Cc1ccc(C)n1-c1ccc(C(=O)Nc2ccccc2)cc1,-81.7*
C[n+]1cc[nH]c1SCC(=O)c1ccccc1,-71.7*
SMILES,aSyn 5UTR act
O=C(Oc1ccc(OC(=O)C2CCC2)cc1)C1CCC1,-65.1*
CC(=O)c1cccc(NC(=O)c2csc3c2CCCCC3)c1,-66.8*
COc1ccc2c(c1)C(=NO)c1cc(OC)ccc1-2,-82.6*
O=C(Nc1ccc(N2CCOCC2)cc1)Nc1ccc(Cl)c(Cl)c1,-139.2*
O=C(CSc1nnc(-c2ccccn2)o1)Nc1ccccc1C(F)(F)F,-104.5*
COc1cc(C=O)ccc1OCCCOc1ccccc1[N+](=O)[O-],-95.5*
COc1ccc(OC)c2nc(-c3cccnc3)ccc12,-67.4*
Cc1oncc1-c1csc(-c2ccccc2)n1,-82.0*
COc1cccc(C(=O)Nc2ccc3[nH]ncc3c2)c1,-75.8*
Oc1cccc2ccc(Nc3ccccn3)nc12,98.4
COc1ccc(NC(=O)CSc2nc(SC)ns2)cc1,-145.2*
Cc1ccc(-n2c(C)nc3c(cnn3-c3ccc(C)c(C)c3)c2=O)cc1C,-100.7*
CN1CCN(C(=O)c2ccc(-c3cccs3)s2)CC1,-97.8*
